Experimental findings from PubChem BioAssay are described below.

Calls of active or inactive are those of the source. Unless noted, the rule behind the calls is not given here.

Test [1] in a line: compounds binding Alexa647 anti-His antibody – biochemical, small-molecule microarray, 635 nm fluorescence, artefact control for SMM control protein annotation, primary screen (AID 1128).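 Note: score merges feature fluorescence with signal-to-noise for each printed compound spot.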 The settings on record: higher = more signal.
In test [2] the test system is Human papillomavirus type 1a E7 protein (residues 1-88). The test is described as follows: HPV1a E7 small-molecule binders, primary screen, biochemical, small-molecule microarray, residues 1-88, 635 nm (AID 1129). The settings on record: small-molecule microarray binding, fluorescence 635 nm; higher = more signal.
Test [3] deals with Focal adhesion kinase 1 (Homo sapiens) (UniProt Q05397). The test is described as follows: PTK2 protein binding on printed compound slides – biochemical, small-molecule microarray, 635/667 nm fluorescence, BSA, DTT, primary screen (AID 1130).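 Note: composite of spot emission at 667 nm and signal to noise over triplicate slides.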 The settings on record: 635 nm fluorescence, higher = more signal.
Chain of Focal adhesion kinase 1 (Homo sapiens) (Q05397 whole entry, looked up): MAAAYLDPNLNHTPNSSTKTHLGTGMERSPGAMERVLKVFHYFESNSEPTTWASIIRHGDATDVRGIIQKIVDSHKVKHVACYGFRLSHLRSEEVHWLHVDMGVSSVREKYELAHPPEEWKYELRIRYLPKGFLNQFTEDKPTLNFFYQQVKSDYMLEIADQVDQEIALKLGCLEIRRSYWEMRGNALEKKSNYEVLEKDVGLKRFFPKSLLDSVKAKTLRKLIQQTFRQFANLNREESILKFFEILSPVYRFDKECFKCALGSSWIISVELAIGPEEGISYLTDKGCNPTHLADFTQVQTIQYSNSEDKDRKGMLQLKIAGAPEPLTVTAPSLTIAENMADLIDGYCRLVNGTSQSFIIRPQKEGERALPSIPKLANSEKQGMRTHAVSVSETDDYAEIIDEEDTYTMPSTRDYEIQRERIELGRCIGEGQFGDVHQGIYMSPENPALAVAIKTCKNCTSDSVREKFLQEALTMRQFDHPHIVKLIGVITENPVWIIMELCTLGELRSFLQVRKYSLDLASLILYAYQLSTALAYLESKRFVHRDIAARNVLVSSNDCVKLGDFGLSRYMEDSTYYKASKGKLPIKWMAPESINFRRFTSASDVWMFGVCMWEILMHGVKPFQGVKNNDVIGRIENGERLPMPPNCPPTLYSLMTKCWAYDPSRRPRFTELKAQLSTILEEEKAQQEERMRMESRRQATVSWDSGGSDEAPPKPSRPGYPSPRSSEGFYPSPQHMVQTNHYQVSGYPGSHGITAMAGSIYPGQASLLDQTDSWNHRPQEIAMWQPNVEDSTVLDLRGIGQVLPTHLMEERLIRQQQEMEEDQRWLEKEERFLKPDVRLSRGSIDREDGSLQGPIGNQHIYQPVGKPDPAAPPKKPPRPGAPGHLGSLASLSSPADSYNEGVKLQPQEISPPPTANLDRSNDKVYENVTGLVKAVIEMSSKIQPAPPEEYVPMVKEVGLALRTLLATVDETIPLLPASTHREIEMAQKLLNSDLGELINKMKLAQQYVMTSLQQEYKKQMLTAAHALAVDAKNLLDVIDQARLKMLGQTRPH
Test [4] concerns Fibrinogen (Alexa647-labelled). The test can be described thus: Alexa647-fibrinogen binding to printed small molecules – biochemical, small-molecule microarray, 635/667 nm fluorescence, artefact control for SMM control-protein annotation, profiling panel (AID 1131).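 Note: z-score merges 667 nm fluorescence with per-spot signal-to-noise over triplicate slides.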 The settings on record: fibrinogen-A647 binding fluorescence, higher = more signal.
Test [5] deals with Follistatin (Homo sapiens) (UniProt P19883). The test can be described thus: FST protein binding to printed compounds – biochemical, small-molecule microarray, 635/667 nm fluorescence, primary screen (AID 1132). The settings on record: 635 nm fluorescence, higher = more signal.
Chain of Follistatin (Homo sapiens) (P19883 whole entry, looked up): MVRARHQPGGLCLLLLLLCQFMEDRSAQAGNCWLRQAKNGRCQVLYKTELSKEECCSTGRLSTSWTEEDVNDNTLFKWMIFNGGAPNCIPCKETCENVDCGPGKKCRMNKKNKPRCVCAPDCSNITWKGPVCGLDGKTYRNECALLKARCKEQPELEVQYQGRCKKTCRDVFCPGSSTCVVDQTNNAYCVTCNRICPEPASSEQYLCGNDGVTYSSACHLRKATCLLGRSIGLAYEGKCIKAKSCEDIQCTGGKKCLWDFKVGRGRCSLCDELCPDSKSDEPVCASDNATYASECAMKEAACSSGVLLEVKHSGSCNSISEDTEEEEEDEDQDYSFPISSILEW
In test [6] the target is Fibroblast growth factor 2 (Homo sapiens) (UniProt P09038). The test can be described thus: basic fibroblast growth factor binding to printed compounds – biochemical, small-molecule microarray, 635/667 nm fluorescence, primary screen (AID 1133). The conditions noted are these: FGF2, fluorescence 635/667, higher = more signal.
Chain of Fibroblast growth factor 2 (Homo sapiens) (P09038 whole entry, looked up): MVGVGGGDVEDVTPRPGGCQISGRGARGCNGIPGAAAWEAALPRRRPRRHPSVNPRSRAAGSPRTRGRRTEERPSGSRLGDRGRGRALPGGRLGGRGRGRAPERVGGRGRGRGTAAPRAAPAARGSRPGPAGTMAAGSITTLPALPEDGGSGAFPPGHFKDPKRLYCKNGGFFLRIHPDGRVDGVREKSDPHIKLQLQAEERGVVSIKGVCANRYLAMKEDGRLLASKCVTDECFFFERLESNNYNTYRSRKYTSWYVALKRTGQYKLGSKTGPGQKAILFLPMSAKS
The nature of test [7]: JC-1 mitochondrial potential readout, lung cancer cells – cell-based, A549, JC-1 fluorescence, basal, 24 h, 100 nL, profiling panel (AID 1138).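 Note: A549 lung adenocarcinoma cells under basal conditions with no added stimulus; test concentration not given here.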 The conditions noted are these: higher = more signal.
In test [8] the test system is Lefty1. The test is described as follows: Lefty1 protein binding to printed compounds – biochemical, small-molecule microarray, 635/667 nm fluorescence, primary screen (AID 1139). The conditions noted are these: fluorescence 635/667, higher = more signal.
Test [9] relates to wheat germ agglutinin (Triticum aestivum), Alexa647-labelled. The test is described as follows: Alexa647-WGA lectin binding to printed small molecules – biochemical, small-molecule microarray, 635/667 nm fluorescence, artefact control for SMM control-protein annotation, profiling panel (AID 1140).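 Note: score merges 667 nm feature emission with signal to noise over triplicate slides.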 The settings on record: WGA-A647 binding, 635 nm fluorescence, higher = more signal.

For test [10], the target named is Luciferin 4-monooxygenase (Photinus pyralis) (UniProt P08659). The test is described as follows: inhibition of purified Photinus pyralis luciferase – biochemical, luminescence, purified enzyme, 2006 set, primary screen (AID 1141).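 Note: cell-free assay with purified firefly luciferase at 100 ng per well in PBS; test concentration not given here.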 The conditions noted are these: purified firefly luciferase, SteadyGlo luminescence, 30 min; higher = more signal, called active from +8 up or from −8 down.
Chain of Luciferin 4-monooxygenase (Photinus pyralis) (P08659 whole entry, looked up): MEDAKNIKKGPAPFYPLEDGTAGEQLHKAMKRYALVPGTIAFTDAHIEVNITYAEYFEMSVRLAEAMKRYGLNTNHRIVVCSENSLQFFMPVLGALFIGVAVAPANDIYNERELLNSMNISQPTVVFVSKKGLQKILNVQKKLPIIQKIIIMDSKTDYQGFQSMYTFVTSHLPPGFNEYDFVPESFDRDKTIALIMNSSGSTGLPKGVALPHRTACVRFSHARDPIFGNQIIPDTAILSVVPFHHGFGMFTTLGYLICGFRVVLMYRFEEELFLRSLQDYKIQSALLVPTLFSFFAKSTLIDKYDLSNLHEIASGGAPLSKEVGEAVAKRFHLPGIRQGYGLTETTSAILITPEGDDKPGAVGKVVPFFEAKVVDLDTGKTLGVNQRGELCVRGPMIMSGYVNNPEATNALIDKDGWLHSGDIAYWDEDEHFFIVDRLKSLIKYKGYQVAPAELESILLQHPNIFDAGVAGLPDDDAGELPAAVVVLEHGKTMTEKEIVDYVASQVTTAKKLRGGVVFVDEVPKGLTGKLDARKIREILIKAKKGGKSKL

For test [11], the system named is Wnt5a (protein binding on small-molecule microarray). The test is described as follows: small molecules binding Wnt5a protein – biophysical, small-molecule microarray, 635/667 nm fluorescence, primary screen (AID 1142).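 Note: fluorescence read at 667 nm with signal to noise per printed feature.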 The conditions noted are these: 635 nm fluorescence, higher = more signal.
The nature of test [12]: ATP-based viability of Huh7 replicon cells – cell-based, CellTiter-Glo luminescence, basal, 48 h, cytotoxicity control for HCV replication inhibitor project, primary screen (AID 1143).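 Note: Huh7 hepatoma cells carrying a hepatitis C replication reporter with no stimulus; test concentration not given here.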 The conditions noted are these: higher = more signal, called active from +8 up or from −8 down. (In antiviral work, replicon cells carry a viral genome segment that copies itself.)
A short description of test [13]: Pseudomonas biofilm growth suppression – PAO1 strain, BacTiter-Glo luminescence, LB-PBS, primary screen (AID 1144). The settings on record: P. aeruginosa PAO1 biofilm, 12 h, higher = more signal.
Test [14] can be described thus: basal CRE-LacZ reporter activity in PC12 – cell-based, unstimulated, primary screen (AID 1145). The conditions noted are these: no forskolin, luminescence, 4.5 h, higher = more signal, called active from +8 up or from −8 down.
The nature of test [15]: forskolin-driven CRE-LacZ activity in PC12 – cell-based, CRE-LacZ reporter, forskolin-stimulated, primary screen (AID 1146).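 Note: PC12 cells with 6xCRE LacZ reporter stimulated by forskolin 10 µM; beta-galactosidase reporter signal reflecting CREB driven transcription.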 The conditions noted are these: luminescence, 4.5 h, higher = more signal, called active from +8 up or from −8 down.
The target of test [16] is Streptavidin (Streptomyces avidinii) (UniProt P22629). The test is described as follows: compounds binding control protein streptavidin – biophysical, small-molecule microarray, 635/667 nm fluorescence, artefact control for SMM compound annotation, primary screen (AID 1147).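 Note: signal reflects streptavidin binding to arrayed compounds as a control protein.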 The settings on record: higher = more signal.
Chain of Streptavidin (Streptomyces avidinii) (P22629 whole entry, looked up): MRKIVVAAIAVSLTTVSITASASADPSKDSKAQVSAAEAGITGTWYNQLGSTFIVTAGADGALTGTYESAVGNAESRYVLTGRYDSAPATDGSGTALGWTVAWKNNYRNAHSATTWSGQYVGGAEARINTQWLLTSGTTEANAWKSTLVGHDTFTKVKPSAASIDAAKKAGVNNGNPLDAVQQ
Test [17] is described as follows: probe aInhba binding on compound microarray – biochemical, small-molecule microarray, 635/667 nm fluorescence, primary screen (AID 1148).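 Note: score merges 667nm spot fluorescence with signal-to-noise for antibody binding to printed compounds.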 The conditions noted are these: higher = more signal.
In test [18] the target is Torsin-1A (Homo sapiens) (UniProt O14656). The test can be described thus: TOR1A wild-type binding on microarray – cell lysate, small-molecule microarray, lysate, 635/667 nm, primary screen (AID 1149). The conditions noted are these: COS7 hTOR1A-WT lysate, 635 nm fluorescence, higher = more signal.
Chain of Torsin-1A (Homo sapiens) (O14656 whole entry, looked up): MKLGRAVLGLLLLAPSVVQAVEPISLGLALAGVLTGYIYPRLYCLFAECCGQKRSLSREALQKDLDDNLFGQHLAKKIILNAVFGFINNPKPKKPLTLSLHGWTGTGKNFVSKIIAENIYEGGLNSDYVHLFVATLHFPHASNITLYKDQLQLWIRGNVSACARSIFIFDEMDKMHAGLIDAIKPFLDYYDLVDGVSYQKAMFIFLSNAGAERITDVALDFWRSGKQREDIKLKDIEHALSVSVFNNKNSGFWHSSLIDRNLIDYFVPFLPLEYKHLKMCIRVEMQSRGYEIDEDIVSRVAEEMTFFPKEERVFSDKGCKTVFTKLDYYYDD
The target is the same in test [19]. The test can be described thus: torsin A mutant lysate binding on microarrays – cell lysate, small-molecule microarray, COS7 lysate, 635/667 nm fluorescence, primary screen (AID 1150).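 Note: score pools 667 nm emission and signal to noise measuring lysate protein binding.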 The settings on record: COS7 hTOR1A mutant lysate, 635 nm fluorescence, higher = more signal.
Test [20] concerns Sonic hedgehog protein (Shh). The test can be described thus: Sonic hedgehog microarray binding compounds – biochemical, small-molecule microarray, 635/667 nm fluorescence, primary screen (AID 1151).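 Note: Shh protein binding to compounds spotted on small-molecule microarray slides; score combines spot fluorescence intensity with signal-to-noise across triplicate slides.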 The settings on record: 635 nm fluorescence, higher = more signal.

As to `COc1ccc([Si](C)(C)[C@H]2[C@H](CCn3cc([C@H](O)c4ccccc4)nn3)O[C@@]3(C(=O)N(Cc4cccc(N5CCC5=O)c4)c4ccccc43)[C@@H]2C)cc1`, the composite z-score in test [1] was 0.396; in test [2], 0.302; in test [3] it was -0.0817; in test [4] it was 0.435; in [5], 1.34; in test [6], 1.54. Also, the composite z-score in test [8] is 0.811; in test [9], 0.219; in test [11], 0.42; in test [16], 0.552; in test [17] it was -0.045; in test [18], 0.358. In addition, the composite z-score in test [19] amounted to 0.0772; in test [20], 1.9. The z-score was 2.35 in test [7]; -0.719 (inactive) in test [10]; -1.67 (inactive) in [12]; 0.115 (inactive) in test [13]; 2.55 (inactive) in test [14]; -0.157 (inactive) in test [15].
For `O=C(CS)NCCCCCCNC(=O)[C@H]1C[C@H]2C(=O)NCC(=O)N2[C@H]1c1ccc(O)cc1`, the composite z-score in test [1] was 0.0346; in test [2], -0.591; in [3] it was 0.147; in [4], -0.634; in [5], 1.11; in test [6] it was 0.697. In addition, the composite z-score in test [8] was -0.0467; in test [9], -0.223; in [11], -0.319; in test [16], -0.406; in test [17] it was -0.188; in test [18], -0.21. Also, the results for the composite z-score in [19] and in [20] were -0.14 and 0.518, respectively. For the same molecule, the z-score in test [7] was 0.139; in test [10] it was -0.199 (inactive); in test [12] it was 0.0181 (inactive); in [13], -0.333 (inactive); in [14], 0.692 (inactive); in test [15], 0.551 (inactive).
As for `CCOC(=O)C1=CCC(C(C)(C)C)N(S(=O)(=O)c2ccc(C)cc2)C1` (stereo not given), the composite z-score in [1] stood at 0.992; in [2], 1.26; in [3], 0.225; in [4] it was 1.01; in test [5], 1.29; in test [6], 1.39. Also, the composite z-score is 1 in test [8]; 0.722 in [9]; 0.858 in test [11]; 1.6 in test [16]; -0.0933 in [17]; 0.881 in test [18]. The composite z-score in [19] is 1.67; in test [20] it was 0.722. The z-score in test [7] is 0.363; in test [10], 0.916 (inactive); in [12] it was -4.52 (inactive); in test [13], 1.19 (inactive); in test [14], 0.883 (inactive); in test [15] it was 0.639 (inactive).
On to `C=C(CCCC)C(=O)CC[C@H](OC(=O)c1cccnc1)c1cccc(OCCO)c1`, for which the composite z-score is 0.637 in test [1]; -0.395 in test [2]; -0.262 in test [3]; -0.847 in test [4]; 0.254 in [5]; 0.275 in test [6]. For the same molecule, the composite z-score in test [8] is 0.563; in test [9] it was -0.288; in test [11] it was 0.54; in test [16] it was 0.0158; in test [17], -0.231; in [18], 0.524. Further, the figures for the composite z-score in test [19] and in test [20] were 0.186 and 1.12, respectively. In addition, the z-score in [7] is 1.28; in test [10] it was -1.2 (inactive); in [12] it was -0.293 (inactive); in [13] it was -0.0707 (inactive); in test [14], 11 (active); in [15], 0.189 (inactive).
Regarding `COCCOC(=O)N1C(=O)[C@@]2(c3cc(C#CC4=CCCCC4)ccc31)[C@H](C(=O)NC[C@H](O)c1ccccc1)[C@H]1C(=O)O[C@H](c3ccccc3)[C@H](c3ccccc3)N1[C@@H]2c1ccc(O)cc1`, the composite z-score in test [1] stood at 0.0524; in test [2], 1.19; in test [3], 0.703; in test [4] it was 0.86; in test [5], 1.32; in [6] it was 1.32. Besides, the composite z-score is 0.861 in [8]; 0.845 in test [9]; 0.236 in test [11]; 1 in test [16]; 0.221 in test [17]; 0.838 in [18]. For the same molecule, the composite z-score in test [19] turned out to be 0.652; in [20] it was 1.34. Further, the z-score in test [7] is -1.23; in test [10], -1.31 (inactive); in test [12] it was -3.91 (inactive); in [13], 1.19 (inactive); in test [14] it was 0.208 (inactive); in test [15] it was -1.04 (inactive).
